# High-throughput results (PubChem)
# Sampled rows, rich in hits. Any-hit rate of the full collection: about 2.4%.
# D2 PAM-1: Beta-Arrestin HTS for Positive Allosteric Modulators of the Human D2 Dopamine Receptor: Potentiators | D(2) dopamine receptor (Homo sapiens), P14416 | DiscoveRx D2 beta-arrestin cells, luminescence, 90 min; 100% = 57 uM dopamine signal | potentiation, % (no concentration beside the values) | hit rate 0.23% among 360,000; in the data active = potentiation above about 50%; inconclusive = mostly about 30% to 49%
#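 PathHunter beta-arrestin assay in DiscoveRx D2 cells. Compounds were added with an EC20 of dopamine (50 nM final) for 90 min at 37 deg C. Luminescence was read 1 h after detection reagent, with 57 uM dopamine as the EC100 control.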
# D2 ag-1: Beta-Arrestin HTS for Positive Allosteric Modulators of the Human D2 Dopamine Receptor: Agonists; DiscoveRx PathHunter D2 beta-arrestin, luminescence, 90 min; 100% = 57 uM dopamine signal; activation, % (no concentration beside the values); hit rate 0.084% among 360,000; in the data active = activation above about 40%; inconclusive = between about 15% and that limit
#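 DiscoveRx PathHunter D2 beta-arrestin cells (2,100/well) attached overnight, then compound-stimulated 90 min at 37 C in HBSS/10 mM HEPES/0.1% Tween-20 buffer; beta-galactosidase complementation read by luminescence after 1 h at ambient temperature. Dopamine 57 uM final (EC100) as control.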
# D2 ag-2: HTS Assay for Allosteric Agonists of the Human D2 Dopamine Receptor: Primary Screen for Agonists | HEK293 T-REx D2 cells, calcium flux agonist mode | activation, % at 2 µM | hit rate 0.53% among 340,000 | AID 485358, 2010;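 active = activation over 3 SD above normal in the single-dose calcium agonist read, cut at about 30% in these data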; also: 0% is about no effect
#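 Tetracycline-induced HEK293 Trex cells with D2 receptor force-coupled to calcium signaling, plated overnight at 30 C and loaded with no-wash calcium dye. Calcium flux read kinetically for 180 s after compound addition; responses flag agonists.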
# D2 PAM-2: HTS Assay for Positive Allosteric Modulators of the Human D2 Dopamine Receptor: Primary Screen for Potentiators. HEK293 T-REx D2, calcium flux, EC20 dopamine potentiation. potentiation, % at 10 µM. hit rate 0.34% among 340,000. AID 485347, 2010;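 active = potentiation over 3 SD above the plate norm, cut at about 30% in these data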; also: 0% is about no effect
#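 Cells plated with tetracycline inducer and held overnight at 30 C; calcium dye loaded 30–90 min at room temperature; baseline taken, compound added and read 180 s; EC20 dopamine then added and read 180 s.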
# D2 antagonist: HTS Assay for Allosteric Antagonists of the Human D2 Dopamine Receptor: Primary Screen for Antagonists. HEK293 TREx D2 cells, calcium flux, dopamine EC80. inhibition, % at 10 µM. D(2) dopamine receptor (Homo sapiens), P14416. hit rate 2% among 340,000. AID 485344, 2010; in the data active = inhibition above about 30%; inactive = below that, where a call was filed; also: 0% is about no effect
#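 Tetracycline-induced HEK293 TREx cells expressing D2 receptor forced-coupled to calcium signalling, loaded with no-wash calcium dye. Compounds added and calcium flux read 180 s, then dopamine added at EC80 and read a further 180 s.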
# D3 ag: qHTS of D3 Dopamine Receptor Agonist: D3 Dopamine Receptor B-arrestin Agonist Confirmatory Assay | shares compounds with D2 ag-2 | hit rate 4% among 2,300 | AID 720506, 2013 | Potency, µM (titrated, usually from 76.9 µM), inactives show at the highest dose activation, usual class: activators | DiscoveRx D3 beta-arrestin cells, luminescence, 90 min;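 also: potency is read from the fitted curve at half-maximal effect; 100% = dopamine control response; nearly all actives have a fitted effect of over 70% in size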
# Target sequence (P35462 whole entry, looked up): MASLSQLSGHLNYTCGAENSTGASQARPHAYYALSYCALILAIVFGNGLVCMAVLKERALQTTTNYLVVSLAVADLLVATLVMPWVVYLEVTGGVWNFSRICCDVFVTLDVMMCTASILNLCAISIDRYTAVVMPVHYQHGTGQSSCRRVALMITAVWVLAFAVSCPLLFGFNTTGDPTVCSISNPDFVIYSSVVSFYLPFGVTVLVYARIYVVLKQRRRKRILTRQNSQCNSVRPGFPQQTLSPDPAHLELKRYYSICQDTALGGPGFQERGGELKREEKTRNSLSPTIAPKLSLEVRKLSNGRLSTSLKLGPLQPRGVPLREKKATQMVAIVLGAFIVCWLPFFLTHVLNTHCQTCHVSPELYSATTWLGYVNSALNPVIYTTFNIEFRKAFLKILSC
# D2 ag-3: qHTS of D3 Dopamine Receptor Agonist: D2 Dopamine Receptor B-arrestin Agonist Counterscreen. Potency, µM (series often up to 76.9 µM), for inactives: at the highest dose activation, most hits filed as activators. DiscoveRx PathHunter D2 beta-arrestin, luminescence, 90 min; response scale: percent relative to full dopamine signal. hit rate 5.9% among 2,300. shares compounds with D2 ag-2; also: potency is read from the fitted curve at half-maximal effect; % of control where 0% means no effect; nearly all actives have a fitted effect of over 70% in size
# The depositor's hits bear a star; ? = inconclusive; nt = no result shown. Unless noted, calls follow the shape of the dose curve; as a rule, active = well fitted activation curve with a large enough effect; inconclusive = small, poorly fitted or top-dose-only effect; inactive = flat fitted curve, though single readings scatter.
SMILES,D2 PAM-1,D2 ag-1,D2 ag-2,D2 PAM-2,D2 antagonist,D3 ag,D2 ag-3
CNc1nc(N)c([N+](=O)[O-])c(NCc2ccccc2)n1,-21,-1,10,-1,44*,-12%,-7%
CCOC(=O)c1c(C)[nH]c(C)c1S(=O)(=O)NCC(=O)N(C)c1ccc(C)c(C)c1,nt,nt,0,-8,nt,nt,nt
Cc1ccccc1NC(=O)C[n+]1cc(-c2ccccc2)n2c1CCC2,-5,1,nt,nt,nt,-10%,8%
O=C(Nc1ccnn1C1CCN(CCCc2ccccc2)CC1)c1ccccc1Cl,13,?,80*,-35,88*,10%,?
COc1ccc(OC)c(CCNc2ncnc3onc(-c4ccc(F)cc4)c23)c1,nt,nt,0,nt,nt,nt,nt
COc1ccc(NC(=O)N2CCCCCC2)c(OC)c1,-13,-1,0,-2,-7,nt,nt
Cc1oc(-c2cccs2)nc1CN1CCC(C(=O)N2CCCC2)CC1,-11,-4,-2,-10,23,nt,nt
COc1cccc(CNC(=O)c2ccc3c(c2)sc2nc(-c4ccccc4)cn23)c1OC,nt,nt,1,-5,nt,nt,nt
Cc1cccc(N(CC(=O)NCCSCc2ccccc2)S(=O)(=O)c2ccccc2)c1C,nt,nt,0,5,nt,nt,nt
Cc1ccccc1-c1noc(CSc2nc3ccccc3[nH]2)n1,nt,nt,0,4,nt,nt,nt
CN(C)S(=O)(=O)n1cnc([C@@H]2[C@@H]3C(=O)OC[C@@H]3C[C@]23N=CN(Cc2ccccc2)C3=O)c1,-5,1,0,8,31*,-2%,-4%
Cc1nn(CC(=O)NCCN2CCOCC2)c(=O)c2ccccc12,-7,-4,0,1,8,nt,nt
CCN(CC(=O)Nc1c(F)cccc1F)C(=O)Cc1c(C)nc2ccccc2c1C,-9,-6,0,0,4,nt,nt
CCc1ccc(OCC(O)CN2CCN(c3ccccn3)CC2)cc1 (stereo not given),6,?,80*,-36,-4,?,?
O=C(c1ccc(F)c(S(=O)(=O)N2CCOCC2)c1)N(c1ccccc1)c1ccccn1,-1,-1,nt,nt,nt,-7%,?
CCOC(=O)N1CCC(N(CCCOC)C(=O)Nc2ccc(CC)cc2)CC1,-6,-2,17,-14,-8,-5%,-1%
O=C(NNS(=O)(=O)c1ccc(Cl)cc1)c1sccc1-n1cccc1,-7,-4,nt,nt,nt,nt,nt
CC(NC(=O)CCNC(=O)c1ccccc1Cl)c1ccc(-n2ccnc2)cc1 (stereo not given),-1,-1,0,-4,-26,nt,nt
COc1ccc(N2C(S)=C(C#N)C(=O)NC2c2ccco2)cc1 (stereo not given),-6,3,50*,-20,9,1%,-3%
CC(NS(=O)(=O)c1ccc2[nH]c(=O)[nH]c2c1)c1ccc(F)cc1 (stereo not given),-10,1,nt,nt,nt,nt,nt
